This passage reports Percent Effect results from ChEMBL document CHEMBL3988442, “University of Dundee, Small-Polar-MMV Screening Library” (2021).

Entries with a potency or affinity are not part of this list.

This assay has as its target T1, Ubiquitin-activating enzyme e1, putative (Leishmania donovani (strain BPK282A1)) (UniProt E9BSI1).
T1 sequence (whole entry): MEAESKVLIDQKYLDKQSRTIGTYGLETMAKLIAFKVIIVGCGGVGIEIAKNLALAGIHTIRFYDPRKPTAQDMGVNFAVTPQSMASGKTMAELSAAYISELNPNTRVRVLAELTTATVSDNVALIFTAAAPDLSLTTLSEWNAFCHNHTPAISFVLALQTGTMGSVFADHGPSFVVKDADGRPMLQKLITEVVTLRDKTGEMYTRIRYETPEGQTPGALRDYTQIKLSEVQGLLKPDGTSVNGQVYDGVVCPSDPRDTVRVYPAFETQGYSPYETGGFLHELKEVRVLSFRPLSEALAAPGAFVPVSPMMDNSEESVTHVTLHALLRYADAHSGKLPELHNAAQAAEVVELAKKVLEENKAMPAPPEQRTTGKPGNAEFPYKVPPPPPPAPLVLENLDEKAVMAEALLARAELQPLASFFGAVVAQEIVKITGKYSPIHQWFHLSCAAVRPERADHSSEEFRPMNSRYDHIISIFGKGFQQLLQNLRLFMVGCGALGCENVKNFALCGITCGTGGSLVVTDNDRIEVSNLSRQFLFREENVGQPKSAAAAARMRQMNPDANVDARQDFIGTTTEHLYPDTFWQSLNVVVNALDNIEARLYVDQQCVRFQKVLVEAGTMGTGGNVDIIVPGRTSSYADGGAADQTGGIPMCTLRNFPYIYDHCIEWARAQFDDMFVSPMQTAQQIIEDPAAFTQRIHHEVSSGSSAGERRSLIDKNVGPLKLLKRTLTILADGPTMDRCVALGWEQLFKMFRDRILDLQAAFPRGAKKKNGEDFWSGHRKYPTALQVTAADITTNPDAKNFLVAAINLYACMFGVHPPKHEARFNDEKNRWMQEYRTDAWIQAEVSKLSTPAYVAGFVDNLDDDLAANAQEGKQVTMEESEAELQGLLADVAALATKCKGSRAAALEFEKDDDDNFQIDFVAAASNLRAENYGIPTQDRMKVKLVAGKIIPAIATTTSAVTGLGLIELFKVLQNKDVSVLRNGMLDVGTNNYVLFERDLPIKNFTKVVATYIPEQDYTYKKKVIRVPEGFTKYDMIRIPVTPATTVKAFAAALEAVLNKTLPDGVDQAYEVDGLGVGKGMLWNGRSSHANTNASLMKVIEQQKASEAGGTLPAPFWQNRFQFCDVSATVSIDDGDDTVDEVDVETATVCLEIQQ
Briefly: Leishmania donovani Ubiquitin Activating Enzyme (LdE1). Also on record: scale not given: direction of the effect not stated beside the values. Format: functional. The conditions noted are these: 30 µM.
Regarding `O=C1COC2(CCN(C(=O)c3ccco3)CC2)CN1Cc1ccccn1`, the Percent Effect stood at 16.9%.

Turning to `Cc1ccn(-c2cccc(C(=O)N3CCCC(n4ccnc4C)C3)c2)n1` (stereo not given), the Percent Effect amounted to 7.79%.

With `Cc1ccoc1-c1nnc(CN2CCn3c(nnc3C3CC3)C2)o1`, the Percent Effect was 0%.

`CC(=O)N1CCCC1c1csc(Nc2cnccn2)n1` (stereo not given): the Percent Effect was determined as 9.33%.

Turning to `Fc1ccc(-c2nnc(CN3CCn4c(nnc4C4CC4)C3)o2)cc1`, the Percent Effect is -18.7%.

With `CC(C)c1cc(NC(=O)CN2CCNC(=O)C2)on1`, the Percent Effect came out at 26%.

With `CN(C)c1ccc(NC(=O)NCc2ccccn2)cn1`, the Percent Effect worked out at 20.8%.

For the molecule `CNc1snc(C)c1C(=O)N1CCCC(n2nc(C)cc2C)C1` (stereo not given), the Percent Effect was 13.3%.

In the case of `COc1ccc(CN2CCC[C@@H]3CN(C(=O)c4ccco4)C[C@@H]32)cc1`, the Percent Effect worked out at 11.7%.

Consider `O=C(c1cc(Cl)c2c(c1)OCCO2)N1CCCC(n2cncn2)C1` (stereo not given), for which the Percent Effect is -5.33%.

As to `CCC(=O)N1CCC(O)(c2ncc(OC)nc2OC)CC1`, the Percent Effect turned out to be 9.33%.

For the molecule `CCCn1ncc2c(C(=O)Nc3n[nH]c(SC)n3)cc(C3CC3)nc21`, the Percent Effect is 14.7%.

Turning to `Cc1nc(CN(C)C2CCN(CCCOc3ccccc3)C2)no1` (stereo not given), the Percent Effect is 23.4%.

As to `CCOc1ncccc1NC(=O)NC1CCCN(c2ncccn2)C1` (stereo not given), the Percent Effect is 23.4%.

Turning to `COC(=O)NCc1cc2n(n1)CCCN(C(C)=O)C2`, the Percent Effect is 5.41%.

In the case of `Fc1ccc(CN2CCC(c3n[nH]c4ncccc34)CC2)cc1F`, the Percent Effect was 4%.

As for `c1ccc(-c2nc(CN3CCc4c(ncn4C4CC4)C3)cs2)cc1`, the Percent Effect is 5.2%.

`Cc1ccc(C(=O)N2CCCC3(CCCC(=O)N3C)C2)cc1F` (stereo not given): the Percent Effect was 19.5%.

For `Cc1nn(C)c(N(C)C)c1CNC(C)c1cccc(OC(C)C)c1` (stereo not given), the Percent Effect came to 5.2%.

For `c1csc(-c2nc(CN3CCn4c(nnc4C4CC4)C3)co2)c1`, the Percent Effect was 5.33%.

Regarding `CCCc1n[nH]cc1C(=O)N1CCC(c2nccn2CCOC)CC1`, the Percent Effect is 16.2%.

Turning to `Cc1cc(C)n2cc(CN3CCCC3Cn3nc(C)nc3C)nc2n1` (stereo not given), the Percent Effect was -2.67%.

`CN(C)S(=O)(=O)N1CCCC(c2cccc(Cc3ccccc3)n2)C1` (stereo not given): the Percent Effect stood at 6.67%.

For the molecule `CC(C)NC(=O)CC1COC2(CCN(Cc3cccs3)CC2)C1` (stereo not given), the Percent Effect was 16.9%.

Consider `CCc1nc(C2CCCN2C(=O)c2c[nH]c(C)n2)no1` (stereo not given), for which the Percent Effect was 10.7%.

As to `Cc1cc(NC(=O)NCC2CCOC2)no1` (stereo not given), the Percent Effect was 10.7%.

With `CC(C)(O)CN1CCN(C(=O)c2cccnc2O)CC1`, the Percent Effect is -2.56%.

Turning to `CC1(C)OCC(CNC(=O)c2cnn(-c3ccc(Cl)cc3)c2N)O1` (stereo not given), the Percent Effect was 17.3%.

In the case of `O=c1c2ccccc2nc2n1C(CSc1ccc(Cl)cc1Cl)CN2` (stereo not given), the Percent Effect turned out to be 19.5%.

In the case of `Cc1ccc(CN2CCCn3c(nc(CN4CCCC4)cc3=O)C2)s1`, the Percent Effect turned out to be 3.9%.

With `CC(C(=O)N1CCCC1)N1CCC(c2nccn2Cc2cscn2)CC1` (stereo not given), the Percent Effect stood at 0%.

On to `Cn1ccc(C(=O)NCc2cccc(NC(=O)C3CCC3)c2)cc1=O`, for which the Percent Effect was 26%.

Take `c1cc(-c2nc(CN3CCn4c(nnc4C4CC4)C3)cs2)cs1`: the Percent Effect is -23.1%.

As for `Cc1ccc(-c2nc(CN3CCCC(Cn4cncn4)C3)no2)cc1` (stereo not given), the Percent Effect is -2.6%.

As for `c1cc(-c2noc(CN3CCn4c(nnc4C4CC4)C3)n2)co1`, the Percent Effect is 12.8%.

On to `Cn1cnc2c1CCN(Cc1cccc(C(N)=O)c1)C2`, for which the Percent Effect came out at 7.69%.

On to `CCn1ccnc1CN(C)CC1CCCN1c1cccnn1` (stereo not given), for which the Percent Effect was 2.67%.

For `CNc1cc(C2CCCN2C(=O)c2ccc3oc(=O)n(C)c3c2)ccn1` (stereo not given), the Percent Effect was 14.7%.

For `Cc1cccc(N2CCN(C(=O)Nc3cnn(CC(N)=O)c3)CC2)c1`, the Percent Effect came out at 20.5%.

On to `CC(C)c1cc(N2CCC(N)CC2)n2nccc2n1`, for which the Percent Effect amounted to 5.41%.
